The panel holds about 83,000 compounds, 20% with a hit somewhere; the sample as a whole holds those more often.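 Cells were grown in 96-well plates and exposed to the test compound at a single concentration for 48 hours; results are reported as percent growth, with values below 10 considered active.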 Activity calls are given as the source filed them.
What was measured:
Assay in all cases: NCI-60 one-dose screen, 48 h (100 = growth as untreated, 0 = no growth, -100 = all killed)
Details in all cases: 10 µM
HCT-15 colon = test system: HCT-15 colon
HT29 colon = test system: HT29 colon
SNB-75 CNS = test system: SNB-75 CNS
SNB-19 CNS = test system: SNB-19 CNS
U251 CNS = test system: U251 CNS
PC-3 prostate = test system: PC-3 prostate
SK-MEL-5 melanoma = test system: SK-MEL-5 melanoma
UACC-62 melanoma = test system: UACC-62 melanoma
LOX IMVI melanoma = test system: LOX IMVI melanoma
SK-MEL-28 melanoma = test system: SK-MEL-28 melanoma
SK-MEL-2 melanoma = test system: SK-MEL-2 melanoma
SN12C renal = test system: SN12C renal
UO-31 renal = test system: UO-31 renal
TK-10 renal = test system: TK-10 renal
ACHN renal = test system: ACHN renal
CAKI-1 renal = test system: CAKI-1 renal
A498 renal = test system: A498 renal
CCRF-CEM leukemia = test system: CCRF-CEM leukemia
MOLT-4 leukemia = test system: MOLT-4 leukemia

Measured: growth

COc1cc(C(c2c[nH]c3ccccc23)N2CCCC2)ccc1OCc1ccccc1 (stereo not drawn)
inactive: HCT-15 colon 77.1% | HT29 colon 78.5% | SNB-75 CNS 41.3% | SNB-19 CNS 87.5% | U251 CNS 86% | PC-3 prostate 55.1% | SK-MEL-5 melanoma 75.6% | UACC-62 melanoma 60.9% | LOX IMVI melanoma 68.9% | SK-MEL-28 melanoma 98% | SK-MEL-2 melanoma 81.6% | SN12C renal 74.9% | UO-31 renal 24.7% | TK-10 renal 76.6% | ACHN renal 73.2% | CAKI-1 renal 53.3% | A498 renal 71.6% | CCRF-CEM leukemia 16.2% | MOLT-4 leukemia 26.1%

CC(C)=C1CCC(C)C/C1=N\N=C(N)N (stereo not drawn)
inactive: HCT-15 colon 99.7% | HT29 colon 102% | SNB-75 CNS 97.7% | SNB-19 CNS 97.5% | U251 CNS 96.5% | PC-3 prostate 87.9% | SK-MEL-5 melanoma 98.6% | UACC-62 melanoma 103% | LOX IMVI melanoma 93.9% | SK-MEL-28 melanoma 109% | SK-MEL-2 melanoma 102% | SN12C renal 103% | UO-31 renal 81.3% | TK-10 renal 98.3% | ACHN renal 105% | CAKI-1 renal 93.3% | A498 renal 88.6% | CCRF-CEM leukemia 86.9% | MOLT-4 leukemia 98.8%

COc1cc(C)c2sc3ccccc3c(=O)c2c1NCCN(C)C
inactive: HCT-15 colon 39.3% | HT29 colon 16.3% | SNB-75 CNS 50.5% | SNB-19 CNS 65.2% | U251 CNS 44.8% | PC-3 prostate 53.4% | SK-MEL-5 melanoma 36.9% | LOX IMVI melanoma 26.4% | SK-MEL-28 melanoma 54.1% | SK-MEL-2 melanoma 121% | SN12C renal 54.2% | UO-31 renal 32% | TK-10 renal 61.9% | ACHN renal 38.4% | CAKI-1 renal 39.7% | A498 renal 55% | CCRF-CEM leukemia 22.6%
active: UACC-62 melanoma -90.3% | MOLT-4 leukemia 1.59%

COc1cc(N=C2C(=O)N(Cc3ccccc3)c3ccccc32)cc(OC)c1OC
inactive: HCT-15 colon 95.3% | HT29 colon 103% | SNB-75 CNS 82.6% | SNB-19 CNS 95.1% | U251 CNS 94.2% | PC-3 prostate 97.8% | SK-MEL-5 melanoma 94.2% | UACC-62 melanoma 90.8% | LOX IMVI melanoma 86.9% | SK-MEL-28 melanoma 113% | SK-MEL-2 melanoma 98.3% | SN12C renal 99.6% | UO-31 renal 77.3% | TK-10 renal 112% | ACHN renal 97.4% | CAKI-1 renal 83.8% | A498 renal 108% | CCRF-CEM leukemia 29.5% | MOLT-4 leukemia 96.9%

O=C(CCl)N1c2ccccc2Sc2ccc3ccccc3c21
active: HCT-15 colon -51.3% | HT29 colon -76.1% | SNB-75 CNS 3.3% | U251 CNS 0.19% | PC-3 prostate -86.6% | UACC-62 melanoma -0.738% | LOX IMVI melanoma -78.3% | SK-MEL-2 melanoma -25.5% | SN12C renal -49.1% | UO-31 renal -89.8% | TK-10 renal -57.7% | ACHN renal -89.1% | CAKI-1 renal -52.8% | A498 renal -90.2% | CCRF-CEM leukemia -15.1% | MOLT-4 leukemia -9.38%
inactive: SNB-19 CNS 69.7% | SK-MEL-5 melanoma 22.9% | SK-MEL-28 melanoma 19.6%

Cc1cc(/C=C2\SC(=Nc3ccccc3)N(C3CCCC3)C2=O)c(C)n1-c1ccc(Cl)cc1
active: HCT-15 colon -28.2% | HT29 colon -65.8% | SNB-75 CNS -51.3% | SNB-19 CNS -65.8% | U251 CNS -91.1% | PC-3 prostate -63.4% | SK-MEL-5 melanoma -97.9% | UACC-62 melanoma -56.3% | LOX IMVI melanoma -72.7% | SK-MEL-28 melanoma -69.8% | SK-MEL-2 melanoma -77.3% | SN12C renal -51.4% | UO-31 renal -91.9% | TK-10 renal -90.9% | ACHN renal -76.3% | CAKI-1 renal -59.9% | A498 renal -88.3% | CCRF-CEM leukemia -9.97% | MOLT-4 leukemia -18%

CCCCNC(=O)Oc1ccc(/C(=C(\C)c2ccc(OC)cc2)c2ccc(OCCN3CCCCC3)cc2)cc1
inactive: SNB-75 CNS 70.6% | SNB-19 CNS 69.9% | U251 CNS 38.9% | PC-3 prostate 43.3% | SK-MEL-5 melanoma 44.7% | UACC-62 melanoma 44% | LOX IMVI melanoma 20.1% | SK-MEL-2 melanoma 67.8% | SN12C renal 69.1% | UO-31 renal 11.2% | TK-10 renal 102% | ACHN renal 78.6% | CAKI-1 renal 60.3% | A498 renal 71% | CCRF-CEM leukemia 58.5% | MOLT-4 leukemia 20.1%
active: HCT-15 colon 0.377% | HT29 colon 7.84% | SK-MEL-28 melanoma 2.55%

COc1cc(-c2cc(-c3cc(OC)c(OC)c(OC)c3)nc3nc(N)[nH]c(=O)c23)ccc1Oc1ccnc2cc(Cl)ccc12
active: SNB-75 CNS -8.67%
inactive: HCT-15 colon 14.6% | HT29 colon 104% | SNB-19 CNS 59.4% | U251 CNS 23% | PC-3 prostate 25.9% | SK-MEL-5 melanoma 27% | UACC-62 melanoma 49.8% | LOX IMVI melanoma 27.8% | SK-MEL-28 melanoma 56.9% | SK-MEL-2 melanoma 29.2% | SN12C renal 31.3% | UO-31 renal 46.3% | TK-10 renal 92.9% | ACHN renal 48.4% | CAKI-1 renal 38.7% | A498 renal 84.9% | CCRF-CEM leukemia 18.2% | MOLT-4 leukemia 17.7%

O=c1c2cccc3c(Nc4ccc(Br)cn4)ccc(c32)c2nc3ccccc3n12
inactive: HCT-15 colon 72% | HT29 colon 94.6% | SNB-75 CNS 44% | SNB-19 CNS 85.9% | U251 CNS 93.6% | PC-3 prostate 76.7% | SK-MEL-5 melanoma 76.2% | UACC-62 melanoma 84.8% | LOX IMVI melanoma 87.2% | SK-MEL-28 melanoma 72.9% | SK-MEL-2 melanoma 108% | SN12C renal 92.3% | UO-31 renal 52.1% | TK-10 renal 78.1% | ACHN renal 90.2% | CAKI-1 renal 83.9% | A498 renal 93.9% | CCRF-CEM leukemia 97.9% | MOLT-4 leukemia 92.9%

COc1ccc(C2=NNC(c3sc(Cl)nc3Cl)C2)cc1 (stereo not drawn)
inactive: HCT-15 colon 34.2% | HT29 colon 85.9% | SNB-75 CNS 101% | SNB-19 CNS 95.6% | U251 CNS 93.7% | PC-3 prostate 89.6% | SK-MEL-5 melanoma 54.6% | UACC-62 melanoma 96% | SK-MEL-28 melanoma 98.9% | SK-MEL-2 melanoma 62.8% | SN12C renal 22.4% | UO-31 renal 85.3% | TK-10 renal 116% | ACHN renal 105% | CAKI-1 renal 97.4% | A498 renal 102% | CCRF-CEM leukemia 17.7%
active: LOX IMVI melanoma 9.86% | MOLT-4 leukemia 7.63%

C=CCOc1ccc2c(c1)CC=C1[C@@H]2CC[C@]2(C)C(=O)/C(=N/O)C[C@@H]12
inactive: HCT-15 colon 15% | HT29 colon 26.8% | SNB-75 CNS 115% | SNB-19 CNS 104% | U251 CNS 89.5% | PC-3 prostate 87% | SK-MEL-5 melanoma 84.7% | UACC-62 melanoma 108% | LOX IMVI melanoma 66.9% | SK-MEL-28 melanoma 105% | SK-MEL-2 melanoma 106% | SN12C renal 88.3% | UO-31 renal 86% | TK-10 renal 72.3% | ACHN renal 55.4% | CAKI-1 renal 50.4% | A498 renal 96.6% | CCRF-CEM leukemia 30.9% | MOLT-4 leukemia 46%

CCc1ccc(-c2nnc(COc3ccc(-c4nc5ccc(C)cc5[nH]4)cc3OC)o2)cc1
inactive: HCT-15 colon 21.9% | HT29 colon 48.9% | SNB-19 CNS 77.5% | U251 CNS 25.5% | PC-3 prostate 36.6% | SK-MEL-5 melanoma 15.3% | UACC-62 melanoma 79.6% | LOX IMVI melanoma 48.2% | SK-MEL-28 melanoma 77.4% | SK-MEL-2 melanoma 104% | SN12C renal 10.7% | UO-31 renal 38.2% | TK-10 renal 55.1% | CAKI-1 renal 30.3% | A498 renal 84.1% | MOLT-4 leukemia 38.6%
active: SNB-75 CNS -50% | ACHN renal -8.12% | CCRF-CEM leukemia 6.98%

CCOc1cc(Br)c(C(C)NC(=O)c2cccc(OC)c2)cc1OCC (stereo not drawn)
active: UACC-62 melanoma -56.2% | SK-MEL-28 melanoma 5.81%
inactive: HCT-15 colon 59.8% | HT29 colon 17.7% | SNB-75 CNS 76.7% | SNB-19 CNS 98.3% | U251 CNS 58.4% | PC-3 prostate 64.9% | SK-MEL-5 melanoma 45.1% | LOX IMVI melanoma 73.4% | SK-MEL-2 melanoma 80.9% | SN12C renal 78.8% | UO-31 renal 54.7% | TK-10 renal 77.8% | ACHN renal 95.7% | CAKI-1 renal 81.6% | A498 renal 54% | CCRF-CEM leukemia 53.7% | MOLT-4 leukemia 49.3%

COc1ccc(Cn2cc3c(c2-c2cc(OC)c(OC)c(OC)c2)CCc2cnoc2-3)cc1[N+](=O)[O-]
inactive: HCT-15 colon 34.2% | HT29 colon 13.1% | SNB-75 CNS 18.5% | SNB-19 CNS 43.2% | U251 CNS 39.8% | PC-3 prostate 27.6% | SK-MEL-5 melanoma 16% | UACC-62 melanoma 35.4% | LOX IMVI melanoma 39.6% | SK-MEL-28 melanoma 68.9% | SK-MEL-2 melanoma 43.4% | SN12C renal 43.4% | UO-31 renal 36.9% | TK-10 renal 76.4% | ACHN renal 60.4% | CAKI-1 renal 16.1% | A498 renal 45.2% | CCRF-CEM leukemia 22% | MOLT-4 leukemia 30%

O=C(Nc1cccc(C(F)(F)F)c1)C(Cl)Cl
inactive: HCT-15 colon 94% | HT29 colon 92.2% | SNB-75 CNS 91.3% | SNB-19 CNS 99% | U251 CNS 102% | PC-3 prostate 95.1% | SK-MEL-5 melanoma 103% | UACC-62 melanoma 105% | LOX IMVI melanoma 101% | SK-MEL-28 melanoma 104% | SK-MEL-2 melanoma 97.4% | SN12C renal 105% | UO-31 renal 80.6% | TK-10 renal 108% | ACHN renal 103% | CAKI-1 renal 105% | A498 renal 101% | CCRF-CEM leukemia 98.8% | MOLT-4 leukemia 98.4%

Cc1cc(Cl)ccc1Nc1nc(C(F)(F)F)ccc1C(=O)N/N=C/c1ccccc1Cl
active: PC-3 prostate 8.2% | SK-MEL-5 melanoma -54.4% | UACC-62 melanoma -4.83% | UO-31 renal 7.23% | CAKI-1 renal 5.28%
inactive: HCT-15 colon 22.9% | HT29 colon 14.7% | SNB-75 CNS 37.9% | SNB-19 CNS 29.5% | U251 CNS 22.5% | LOX IMVI melanoma 20.1% | SK-MEL-28 melanoma 37.2% | SK-MEL-2 melanoma 19.2% | SN12C renal 19.6% | TK-10 renal 19% | ACHN renal 16% | A498 renal 21.8% | CCRF-CEM leukemia 14.7% | MOLT-4 leukemia 41.2%

O=C(Nc1ccc(Oc2ccc(Nc3nc4ccccc4s3)cc2)cc1)Nc1ccc(Cl)c(Cl)c1
inactive: HCT-15 colon 20.7% | HT29 colon 31.7% | SNB-75 CNS 44.1% | SNB-19 CNS 27.1% | U251 CNS 29.5% | PC-3 prostate 23.4% | SK-MEL-5 melanoma 34.3% | UACC-62 melanoma 21.1% | LOX IMVI melanoma 26.2% | SK-MEL-28 melanoma 45.9% | SK-MEL-2 melanoma 50.7% | SN12C renal 24.9% | UO-31 renal 25.8% | TK-10 renal 54.1% | ACHN renal 20.3% | CAKI-1 renal 37.6% | A498 renal 33.4% | CCRF-CEM leukemia 24.5%
active: MOLT-4 leukemia 9.65%
